Tau fluor cs = Counterscreen qHTS for Inhibitors of Tau Fibril Formation, Fluorescence Polarization; tau K18 P301L Alexa594 fluorescence, heparin fibrillization; Potency, µM (series often up to 57.7 µM), without a hit: at the highest dose activity change, negative = decrease; actives 0.93% (n = 280,000); AID 1463, 2008; further: nearly all actives have a fitted effect of over 55% in size
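Human K18 P301L tau (15 uM unlabeled plus 0.24 uM Alexa 594-labeled, final) in 100 mM sodium acetate pH 7 was mixed with compound and 20 uM heparin and incubated 6 hr at 37 C.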
JMJD2E inh = qHTS Assay for Inhibitors of Human Jumonji Domain Containing 2E (JMJD2E); Potency, µM (series often up to 57.1 µM), for the others: at the highest dose activity change, negative = inhibition, hits mostly inhibitors; actives 1.6% (n = 230,000); AID 2147, 2009; JMJD2E catalytic domain, FDH-coupled NADH fluorescence (FDH is formaldehyde dehydrogenase);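 further: 0% = wells with enzyme and -100% = buffer wells without enzyme; nearly all actives have a fitted effect of over 50% in size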
Target sequence (B2RXH2 1-337 limits assumed): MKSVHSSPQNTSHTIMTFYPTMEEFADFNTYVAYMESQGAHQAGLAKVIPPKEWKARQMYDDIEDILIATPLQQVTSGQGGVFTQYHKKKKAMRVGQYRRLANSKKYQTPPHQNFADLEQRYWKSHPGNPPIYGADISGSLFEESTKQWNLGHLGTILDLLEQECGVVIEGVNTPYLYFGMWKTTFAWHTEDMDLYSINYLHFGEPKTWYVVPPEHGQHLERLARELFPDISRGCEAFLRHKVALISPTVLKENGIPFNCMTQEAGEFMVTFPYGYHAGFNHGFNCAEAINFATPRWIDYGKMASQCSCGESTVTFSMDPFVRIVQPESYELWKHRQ
Tau ThT inhib = qHTS for Inhibitors of Tau Fibril Formation, Thioflavin T Binding; actives 2.1% (n = 270,000); AID 1460, 2008; Potency, µM (series often up to 57.4 µM), for inactives: top-dose activity, negative = inhibition, actives largely listed as inhibitors; recombinant tau K18 P301L (four-repeat tau fragment), heparin-induced fibrillization, ThT fluorescence; Microtubule-associated protein tau (Homo sapiens), P10636; further: nearly all actives have a fitted effect of over 55% in size
Target sequence (P10636 561-689 P618L limits assumed): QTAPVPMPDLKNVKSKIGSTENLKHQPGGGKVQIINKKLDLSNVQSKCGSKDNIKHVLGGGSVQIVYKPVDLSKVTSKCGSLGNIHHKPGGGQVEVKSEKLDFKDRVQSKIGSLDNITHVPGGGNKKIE
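Tau K18 P301L fragment (15 uM unlabeled plus 0.24 uM Alexa 594-labeled) in 100 mM sodium acetate pH 7 with compound, fibrillization induced by 20 uM heparin for 6 hr at 37 C. Thioflavin T (30 uM) added, fluorescence read after 1 hr (ex 450, em 510 nm).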
Tau FP inhib = qHTS for Inhibitors of Tau Fibril Formation, Fluorescence Polarization. K18 P301L tau heparin fibrillization, Alexa594 FP, 6 h. Potency, µM (highest dose often 57.7 µM), without a hit: top-dose activity, negative = inhibition, most hits filed as inhibitors. actives 0.39% (n = 280,000). AID 1468, 2008; further: nearly all actives have a fitted effect of over 55% in size
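Human tau K18 […] P301L fragment, 15 uM unlabeled plus 0.24 uM Alexa 594-labeled tau (final), with compound and 20 uM heparin in 100 mM sodium acetate pH 7; 6 hr at 37 C, then Alexa 594 FP read.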
GoLoco inh red = qHTS Assay for Inhibitors of RGS12 GoLoco Motif Activity (Red Fluorophore); Guanine nucleotide-binding protein G(i) subunit alpha-1 (Homo sapiens), P63096; Gai1:RGS12 GoLoco peptide FP, rhodamine, 10 min; Potency, µM (doses to about 61.6 µM), for the others: top-dose activity, negative = inhibition, usual class: inhibitors; actives 0.44% (n = 230,000); AID 880, 2007; active means well fitted inhibition curve with a large enough effect, not every such curve was filed as active; inactive means no such curve, though single readings can be large or run the other way; further: nearly all actives have a fitted effect of over 30% in size
* = called active by the depositor; ? = inconclusive; . = no result given; [ ] = remark or other dose. In the library only some 3.4% were active in any assay of this set; here they are far more common. Unless noted, the call rests on the fitted dose curve; in most records, active means well fitted curve in the direction sought with a large enough effect; inconclusive means small, poorly fitted or top-dose-only effect, or another doubt; inactive means no such curve, though single readings can be large; an effect the other way counts as inactive or inconclusive. Unless noted, on the % scale 0 is the no-effect control and ±100 the full control effect; potency means the concentration at half of the fitted maximal effect.

SMILES	Tau fluor cs	JMJD2E inh	Tau ThT inhib	Tau FP inhib	GoLoco inh red
CCCCNc1cc(C(=O)O)cc(S(N)(=O)=O)c1Oc1ccccc1	-12%	25µM*	-14%	-8%	-33%
O=C(CC1N=C2c3ccccc3N=C(SCc3ccccc3F)N2C1=O)NCc1ccc2c(c1)OCO2 (stereo not drawn)	-10%	.	-18%	5%	.
O=C(Nc1ccc(Cl)c(Cl)c1)Nc1nc(-c2ccccc2)cs1	?	-4%	12%	18µM*	-2%
CN(C)c1ccc(NC(=O)CSC2=Nc3ccccc3C3=NC(CCC(=O)NCc4cccs4)C(=O)N23)cc1 (stereo not drawn)	-26%	.	?	7%	.
S=C(NCc1cccnc1)Nc1ccc(Oc2ccc(Cl)cc2)cc1	13µM*[quencher]	-12%	-19%	?	-3%
O=C(Nc1cc(Sc2nc3ccccc3s2)cc([N+](=O)[O-])c1)c1ccccc1	4µM*[quencher]	-9%	0%	5%	4%
O=C(O)c1cc(N/N=C/c2ccc(OCc3ccccc3)cc2)ccc1Cl	-1%	-3%	0%	4%	-4%
Cc1ccc(N2CCN(C(=O)c3cn(C)c4ccc(S(=O)(=O)N5CCC(C)CC5)cc4c3=O)CC2C)cc1 (stereo not drawn)	-24%	.	?	1%	.
CC1=NOC(=O)/C1=C\c1ccc(-c2ccc(Cl)cc2Cl)o1	?	-5%	20µM*	-5%	38%
O=[N+]([O-])c1cc(C(F)(F)F)ccc1NCCNC(=S)Nc1ccc(Cl)cc1	7.1µM*[quencher]	-4%	11µM*	20µM*	2%
CC(Cc1ccc(O)c(O)c1)(NN)C(=O)O (stereo not drawn)	-24%	2.2µM*	14µM*	?	-18%
CN(C)c1ccc(C=Nc2ccc(N(C)C)cc2)cc1	?	20µM*	11µM*	28µM*	10%
NS(=O)(=O)c1ccc(N/C=C\C(=O)c2ccc(F)cc2)cc1	-4%	?	-2%	3%	2%
CCOC(=O)C1=C(CC)Nc2ccccc2N=C1NC(=O)Nc1ccc(Cl)c(Cl)c1	?	-11%	?	13µM*	10%
COc1cccc(NC(=O)c2oc3ccc(S(=O)(=O)N4CCC5(CC4)OCCO5)cc3c2C)c1	?	.	3%	-10%	.
Clc1ccc(C2NCCc3sccc32)cc1 (stereo not drawn)	-6%	3%	-8%	-11%	6%
COc1ccc(-c2[nH]ncc2N=Nc2ccccc2)cc1	?	-14%	16µM*	?	6%
Cc1ccc(O)c(-c2cc(-c3ccccc3F)[nH]n2)c1	?	-3%	?	?	-6%
CCC1CN(C(=O)N2CCC(C(=O)N3CCN(c4ccccc4F)CC3)CC2)c2ccccc2O1 (stereo not drawn)	14µM*[quencher]	.	?	10%	.
O=C(NN1C(=O)/C(=C/C=C/c2ccccc2)SC1=S)c1ccncc1	?	-23%	11µM*	-11%	104%
Cc1ccc2c(c1)N/C(=C(\C=C(/Cl)[N+](=O)[O-])[N+](=O)[O-])N2	?	?	18µM*	-8%	19%
O=C1C(Cl)=C(Nc2ccccc2O)C(=O)N1c1ccccc1	?	?	14µM*	?	11%
c1ccc(-c2nc(-c3ccccn3)nc(-c3ccccn3)n2)nc1	13%	?	5%	-1%	9%
Cc1ccc(C)n1-c1c(C(=O)NCCCN2CCN(c3ccc(F)cc3)CC2)sc2ncccc12	-29%	.	?	?	.
C=CCNc1nc(-c2ccc([N+](=O)[O-])cc2)cs1	-20%	5%	7.1µM*	19%	1%
SMILES	Tau fluor cs	JMJD2E inh	Tau ThT inhib	Tau FP inhib	GoLoco inh red
CCOc1ccc(OCC)c(NC(=O)Nc2ccc3c(c2)N(C)C(=O)CS3)c1	8.9µM*[quencher]	-4%	-18%	5%	19%
C(=N\Nc1nc2ccccc2[nH]1)/c1ccccn1	-23%	-11%	?	-9%	-4%
CCOC(=O)c1c(C)[nH]c(N=Nc2ccccc2)c1C	?	-4%	7.9µM*	?	2%
Cc1nn(-c2ccccc2)c(Cl)c1/C=N/NC(=O)C1COc2ccccc2O1 (stereo not drawn)	-5%	6%	?	5%	-4%
Cc1ccc(/C=C2\SC(=S)N(/N=C/c3cc([N+](=O)[O-])ccc3O)C2=O)o1	?	5%	18µM*	?	59%
CCc1ccc(NC(=O)Cn2c(=O)n(CC3CCCO3)c(=O)c3cc(OC)c(OC)cc32)cc1 (stereo not drawn)	?	.	-9%	-4%	.
CCOC(=O)C1(C)/C(=N/Nc2ccc(Cl)cc2)C(=O)C(=O)N1c1ccccc1 (stereo not drawn)	-27%	-9%	14µM*	?	6%
CC(C)c1cc[n+](-c2nc([O-])sc2C=O)cc1	-25%	?	35µM*	-25%	-12%
Brc1ccc(-c2csc(-c3c[nH]c4ccccc34)n2)cc1	?	?	?	-6%	5%
COc1ccc2c(Sc3ccccc3)c(C(=O)NCCCN3CCCCC3)[nH]c2c1	-8%	.	-3%	-7%	.
Cc1nnc(N/N=C/c2ccco2)n1N	-17%	28µM*	?	?	8%
CCN(Cc1ccccc1)S(=O)(=O)c1ccc2c(c1)CC(C)N2C(=O)C1CCC1 (stereo not drawn)	-17%	.	-13%	-3%	.
COc1ccc(OC)c(N=c2oc3cc(O)ccc3cc2C(N)=O)c1	?	?	32µM*	?	18µM*
Cc1csc(N/N=C\c2cccnc2)n1	?	?	?	-9%	-1%
Cc1ccc(NC(=O)c2c(NC(=O)C(F)(F)F)sc3c2CCCCC3)cc1	?	.	14µM*	10%	.
COCCCNC(=S)N/N=C/c1ccc(O)cc1O	-4%	18µM*	-8%	7%	-3%
COc1ccc(-c2cc(-c3cc(F)ccc3O)[nH]n2)cc1OC	25µM*[quencher]	-17%	?	?	9%
CN(C)c1ccc(NC(=O)/C=C/c2ccccc2Cl)cc1	?	-4%	?	17%	-19%
CCCS(=O)(=O)N1CC(=O)N(c2ccccc2F)C(C)(C(=O)NC2CCCCCC2)C1 (stereo not drawn)	-10%	.	-1%	-4%	.
CCOC(=O)N1CCC(NC(=O)c2cnn(-c3ccc(C)cc3)c2C2CCN(C(=O)OC(C)(C)C)CC2)CC1	-3%	.	-6%	3%	.
